Bioassay records from PubChem BioAssay.
This is a sample that favours compounds with a hit; in the whole collection about 4.2% have one here.
FBA Mtb inh – inhibits M. tuberculosis FBA enzyme. purified M. tuberculosis FBA, fluorescence read-out. inhibition, % at 1 µM. 360,000 compounds, 2.3% hits. AID 588726; in the data active = inhibition above about 27%
GDH-TPI inh – GDH-TPI coupled enzyme inhibition counter-screen; GDH-TPI coupled enzyme counterscreen, NADH absorbance; inhibition, % at 4.8 µM; 360,000 compounds, 1.2% hits
RecA splice inh – Mtb RecA intein splicing inhibition. P9WHJ3. cell-free RecA intein splicing, fluorescence. inhibition, % (test concentration not listed). 290,000 compounds, 0.75% hits; in the data active = inhibition above about 30%
Target sequence (P9WHJ3 whole entry, looked up, canonical isoform): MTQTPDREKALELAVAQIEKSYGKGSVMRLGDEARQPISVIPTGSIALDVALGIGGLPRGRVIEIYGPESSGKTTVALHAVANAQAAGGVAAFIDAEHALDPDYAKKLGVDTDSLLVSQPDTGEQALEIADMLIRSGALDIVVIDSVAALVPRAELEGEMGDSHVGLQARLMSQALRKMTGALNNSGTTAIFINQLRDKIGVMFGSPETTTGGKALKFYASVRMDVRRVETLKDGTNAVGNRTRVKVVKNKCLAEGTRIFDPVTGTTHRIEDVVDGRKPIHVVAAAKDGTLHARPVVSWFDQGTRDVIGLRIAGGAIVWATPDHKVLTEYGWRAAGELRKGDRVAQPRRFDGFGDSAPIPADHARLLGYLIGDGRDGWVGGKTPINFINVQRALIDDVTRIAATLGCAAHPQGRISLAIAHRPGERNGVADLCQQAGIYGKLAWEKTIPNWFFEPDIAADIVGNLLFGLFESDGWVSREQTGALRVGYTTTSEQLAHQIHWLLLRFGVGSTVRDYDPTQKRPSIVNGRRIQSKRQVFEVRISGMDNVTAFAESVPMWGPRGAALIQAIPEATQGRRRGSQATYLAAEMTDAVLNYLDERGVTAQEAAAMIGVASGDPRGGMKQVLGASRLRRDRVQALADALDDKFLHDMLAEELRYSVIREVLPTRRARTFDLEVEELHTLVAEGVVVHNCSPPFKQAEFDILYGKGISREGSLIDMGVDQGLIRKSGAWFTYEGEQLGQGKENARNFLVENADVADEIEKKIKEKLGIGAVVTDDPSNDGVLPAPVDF
CCHF vOTU inh – blocks the CCHF virus ovarian tumor domain protease. inhibition, % at 11.5 µM. 370,000 compounds, 0.55% hits. AID 651958. CCHFV vOTU protease, Pep-AMC fluorescence
Of the large screens only hits and unclear results are named; the others gave an inactive call. Cut-off read from the data, not from the text of the source, unless noted: active = inhibition above about 30%; inactive = the rest.

O=Cc1s/c(=N\S(=O)(=O)c2ccccc2)n(CCCCl)c1Cl	RecA splice inh 94.6
CN(C)Cc1c(C(=O)N/N=C/C=C/c2ccccc2)nnn1-c1nonc1N	GDH-TPI inh 34.5 (no result: RecA splice inh)
O=C(CCCN1C(=O)c2ccccc2C1=O)NC1CCCCCC1	none
CCOC(=O)Cn1cc(/C=N/NC(=O)CC#N)c2ccccc21	RecA splice inh 52.2
CCOC(=O)C1(C)CCCN(C(=O)c2ccc3ccccc3c2)C1 (centres undefined)	none (no result: RecA splice inh)
Cc1ccc(NC(=S)NNC(=O)c2cnccn2)cc1	none (no result: FBA Mtb inh, GDH-TPI inh, RecA splice inh)
O=c1[nH]nc(Sc2ncnc3sccc23)n1CCc1ccccc1	RecA splice inh 31.4
N#Cc1c(C(F)(F)F)cc(-c2ccccc2Cl)[nH]c1=O	FBA Mtb inh 145
Cn1c(SCc2ccccc2)nccc1=O	none (no result: RecA splice inh)
N#C/C(=C\c1ccc(-c2ccccc2[N+](=O)[O-])o1)C(N)=O	GDH-TPI inh 41
Cc1cccc(Oc2nc3ccccn3c(=O)c2/C=C(\C#N)C(=O)NC2CCS(=O)(=O)C2)c1 (centres undefined)	none
CCCCCCOC(=O)c1ccc(OC(=O)c2cccnc2)cc1	RecA splice inh 61 (no result: CCHF vOTU inh)
CCCc1c(C(=O)N/N=C(\C)c2ccccn2)nnn1-c1nonc1N	none (no result: RecA splice inh)
CN(C)CCCN(C(=O)/C=C/c1cccs1)c1nc2c(F)cccc2s1	GDH-TPI inh 37
Cc1ccc2c(c1)Oc1ccc(NC(=O)CCl)cc1C(=O)N2	RecA splice inh 60
O=C(CN1C(=O)S/C(=C\c2ccccc2)C1=O)NCCCn1ccnc1	none
Cc1ccc(S(=O)(=O)N2[C@@H](c3cccc(Cl)c3)C(C(=O)O)=CC[C@H]2c2cccs2)cc1	none (no result: RecA splice inh)
Cc1cccc(N(CC(=O)N/N=C/c2cc([N+](=O)[O-])ccc2Cl)S(C)(=O)=O)c1C	FBA Mtb inh 34.0 (no result: CCHF vOTU inh)
O=C(NCCO)c1ccc2nc(-c3ccco3)c(-c3ccco3)nc2c1	CCHF vOTU inh 77
O=[N+]([O-])c1cc(/C=N/n2cnnc2)ccc1N1CCCC1	GDH-TPI inh 37
CCN(Cc1ccc(OC)c(F)c1)C(=O)CCl	RecA splice inh 48.9
COCCNC(=O)C1CCCN(C(=O)c2sccc2C)CC1 (centres undefined)	none (no result: RecA splice inh)
COP(=O)(OC)c1nc(-c2cccc3ccccc23)oc1N1CCOCC1	FBA Mtb inh active
Cc1cccn2c(=O)c3cc(C(=O)NCc4ccc(F)cc4)c(=N)n(CC4CCCO4)c3nc12 (centres undefined)	FBA Mtb inh active
O=C(COC(=O)C1CCN(S(=O)(=O)c2ccc(Cl)c(C(F)(F)F)c2)CC1)NCC1CCCO1 (centres undefined)	none (no result: RecA splice inh)
COC(=O)[C@]12C[C@H](CC(=O)N3CCN(C(=O)c4ccco4)CC3)C(=O)N(CCc3ccc(OC)c(OC)c3)C1=C[C@H](C(C)C)O[C@@H]2C1CC1	none (no result: FBA Mtb inh, GDH-TPI inh, RecA splice inh)
COc1cccc2c1C(=O)C=C(C)C2=O	none
Cc1ccc(S(=O)(=O)N2CCN(C(=O)c3ccco3)CC2)c(C)c1	none
COC(=O)C1=CN(C2CC2)C=C(C(=O)OC)C1c1ccc(C(F)(F)F)cc1	none
CCC(=O)N1CCc2cc(Br)c(S(=O)(=O)N3CCCC(C(=O)NC(C)(C)C)C3)cc21 (centres undefined)	none (no result: FBA Mtb inh, GDH-TPI inh, RecA splice inh)
CN(C)/C=N/c1ncc(C(=O)c2ccc(-c3ccccc3)cc2)s1	GDH-TPI inh 34.1
CNC(=O)/C(C#N)=C/c1ccc(-c2ccccc2[N+](=O)[O-])o1	none
CCCC(C(=O)NC1CCCC1)N(Cc1ccccc1Cl)C(=O)c1snc(C(N)=O)c1N (centres undefined)	none
COc1ccc(N2CCN(CCNS(=O)(=O)c3ccc(F)cc3)CC2)cc1	none (no result: FBA Mtb inh, GDH-TPI inh, RecA splice inh)
COc1ccccc1/C=C/C=N/NC(=O)c1cccs1	GDH-TPI inh 45.2
COc1ccc(/C=N\NC(=O)c2cc3c(ccc4ccccc43)o2)cc1O	GDH-TPI inh 39.2
CC(/C=N/NC(=O)c1nnn(-c2nonc2N)c1C(C)C)=C\c1ccco1	GDH-TPI inh 36.9
CCOC(=O)CNc1c(-c2ccc(F)cc2)nc2cnccn12	FBA Mtb inh 87
CC(=O)N1CCN(S(=O)(=O)c2cccc(C(=O)NNC(=O)Cn3nc(C)cc3C)c2)CC1	none (no result: RecA splice inh)
CCCOc1ccc(/C=N/Nc2ccccn2)cc1OC	GDH-TPI inh 35
COc1c2ccoc2nc2c(OC)c(OCC(OC(C)=O)C(C)(C)O)ccc12 (centres undefined)	FBA Mtb inh 130
CCc1cc(C(=O)Cc2nc3ccccc3[nH]2)c(O)cc1O	GDH-TPI inh 38.9
CC(C)Oc1ccc(S(=O)(=O)N2CCCCCC2)c2ccccc12	none (no result: FBA Mtb inh, GDH-TPI inh, RecA splice inh)
COc1ccc(S(=O)(=O)N2CCC3(CC2)OCCN3S(=O)(=O)c2ccccc2)cc1OC	none
Cc1ccc(C)c(NC(=O)Cn2nnc(-c3ccncc3)n2)c1	none (no result: FBA Mtb inh, GDH-TPI inh, RecA splice inh)
CCN(C[C@H]1N[C@@](Cc2ccccc2)(C(=O)OC)[C@H]2C(=O)N(C)C(=O)[C@@H]12)S(=O)(=O)c1ccc(-c2ccccc2)cc1	none (no result: RecA splice inh)
Cc1cccn2c(=O)c3cc(C(=O)N4CC(C)CC(C)C4)sc3nc12 (centres undefined)	none
CC(C)C[C@H]1COc2cc(N3CCCC3)ccc2S(=O)(=O)N1C	none (no result: FBA Mtb inh, GDH-TPI inh, RecA splice inh)
CCc1nnc(NC(=O)/C=C/c2ccco2)s1	GDH-TPI inh 47 (no result: RecA splice inh)
O=C(O)c1cnn2c(C(F)(F)F)cc(-c3ccco3)nc12	GDH-TPI inh 38.7
O=C1N=C(N2CCCCC2)S/C1=C\c1ccccc1F	GDH-TPI inh 45
Cc1ccc(/C=C2\SC(N3CCCCC3)=NC2=O)cc1	GDH-TPI inh 32
CC(C)N(C)c1ncnc2c1ncn2[C@H]1CN(C2CCCC2)C[C@@H](CO)O1	none (no result: RecA splice inh)
COc1ccc(NC(=O)CSc2nnc(C)s2)cc1S(=O)(=O)N1CCOCC1	none (no result: RecA splice inh)
Cc1c(Cl)cccc1NC(=O)COC(=O)c1ccc(CN2CCCC2=O)cc1	none (no result: RecA splice inh)
CCOC(=O)c1ccc(-c2c(-c3ccccc3OC)oc3ccccc23)cc1F	FBA Mtb inh 28 (no result: RecA splice inh)
Cc1ccccc1Nc1nc(N)c2ccccc2n1	none
Cc1c(N=Nc2c(O)n(Cc3ccccc3)c(=O)[nH]c2=O)c(=O)n(-c2ccccc2)n1C	GDH-TPI inh 35.8
Cc1nc2scc(C)n2c(=O)c1S(=O)(=O)NCc1ccccc1	GDH-TPI inh 38
CC(=O)NCCC(=O)Nc1cc(S(=O)(=O)N2CCOCC2)ccc1Oc1ccccc1	none
CN(C)C(=O)COc1ccc2ccc(=O)oc2c1	none
CC(=CC(=O)c1ccccc1)c1ccccc1	none (no result: RecA splice inh)
CCN1CCCC1CNC(=O)c1cc([N+](=O)[O-])c(N(C)C)cc1OC (centres undefined)	none
C=CSc1sc(Cl)c(N2CCOCC2)c1[N+](=O)[O-]	RecA splice inh 30
COc1cc(Cn2c3ccc(NC(=O)NCCc4ccccc4)cc3c(=O)n2C)ccc1F	FBA Mtb inh 145.1 (no result: RecA splice inh)
CCOc1ccc2c(c1)C(NC(C)=O)C(=O)N2CCN1CCOCC1 (centres undefined)	RecA splice inh 43.0
O=C(Nc1ccc(C(F)(F)F)cc1)C1CCCCN1S(=O)(=O)c1ccccc1 (centres undefined)	none (no result: RecA splice inh)
CC(C)(C)OC(=O)C[C@@H]1C/C=C\C[C@H](CC(=O)N(CCO)Cc2ccccc2)C(=O)N[C@H](C(C)(C)C)COC1=O	none (no result: RecA splice inh)
Cc1ccc(-c2cc(C(F)(F)F)c(C#N)c(=O)[nH]2)cc1	FBA Mtb inh 139
